Assay outcomes from PubChem BioAssay.
Compounds with a hit are over-represented: about 8.1% of the library has one in this group of screens.
ELG1 repair inh = blocks ELG1-dependent DNA repair in HEK293T cells; hit rate 2.3% among 330,000; HEK293T ELG1-luciferase reporter, luminescence, 16 h; DNA damage induced by 5-fluorouridine; AID 504467; Potency, µM (top dose mostly 46.1 µM), without a hit: top-dose activity change, negative = inhibition, most hits filed as inhibitors; further: on the % scale 0 is the no-effect control and ±100 the full control effect; nearly all actives have a fitted effect of over 55% in size
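Luminescence from the luciferase reporter, measured 30 min after ONE-Glo reagent at room temperature, was the read-out. Beforehand, 2,000 cells per well were exposed for 16 hr at 37 °C to 5-fluorouridine together with compound or vehicle.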
SW480 rerep = induces DNA re-replication in SW480 colon adenocarcinoma cells; SW480 DNA re-replication, Hoechst DNA content imaging, 48 h; Potency, µM (doses to about 46.1 µM), without a hit: at the top dose re-replication activation, most hits filed as activators; hit rate 1.8% among 340,000; further: % of control where 0% means no effect; nearly all actives have a fitted effect of over 55% in size
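Cells (250 per well) received 23 nL compound or DMSO by pin tool and were kept 48 hr at 37 C, 5% CO2. Nuclei were then stained with Hoechst for 40 min and scanned for DNA content.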
KB-3-1 tox = kills parental KB-3-1 adenocarcinoma cells; hit rate 1.4% among 400,000; Potency, µM (titrated, usually from 46.1 µM), most hits filed as cytotoxic; KB-3-1 viability, CellTiter-Glo ATP luminescence, 72 h; AID 1347075; further: on the % scale 0 is the no-effect control and ±100 the full control effect; nearly all actives have a fitted effect of over 60% in size
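Cytotoxicity in the drug-sensitive parental line KB-3-1 was scored as loss of CellTiter-Glo luminescence following 72 h incubation with compound. Values come from curve fitting of normalized concentration-response data.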
MCF10A rereplic = inducers of DNA re-replication in MCF 10A breast cells; AID 624296; Potency, µM (titrated, usually from 46.1 µM), for the others: top-dose activity, positive = re-replication, actives largely listed as activators; hit rate 2.9% among 350,000; MCF 10A DNA re-replication, Hoechst nuclear intensity, 48 h; further: % of control where 0% means no effect; nearly all actives have a fitted effect of over 50% in size
KB-V1 MDR tox = KB-V1 MDR subline cytotoxicity. KB-V1 MDR cells viability, CellTiter-Glo, 72 h. hit rate 3.4% among 400,000. Potency, µM (series often up to 46.1 µM), actives largely listed as cytotoxic; further: on the % scale 0 is the no-effect control and ±100 the full control effect; nearly all actives have a fitted effect of over 60% in size
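Cytotoxicity via CellTiter-Glo luminescence after 72 h compound exposure at 37 degrees C. Cells: drug-selected KB-V1 line, DMEM phenol-red free plus 10% FBS. Compounds tested at multiple concentrations; normalized data fitted to concentration-effect curves.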
* = called active by the depositor; i = inactive; ? = inconclusive; / = no result given; [ ] = dose if it differs, or a comment. The call rests on the fitted dose curve; in most records, active means well fitted curve in the direction sought with a large enough effect; inconclusive means small, poorly fitted or top-dose-only effect, or another doubt; inactive means no such curve, though single readings can be large; an effect the other way counts as inactive or inconclusive. Potency means the concentration at half of the fitted maximal effect.

SMILES	ELG1 repair inh	SW480 rerep	KB-3-1 tox	MCF10A rereplic	KB-V1 MDR tox
CS(=O)(=O)N1CCN(CC2CC3C=CC2C3)CC1 (configuration not stated)	1.5%	2.5%	i	13.0%	i
N#Cc1c(Nc2ccccc2C(F)(F)F)s[nH]c1=O	5.6%	?	i	18.4µM*	i
O=C(CCCSc1nc2ccccc2[nH]1)N1CCN(c2ccccc2)CC1	23.1µM*	10.2%	i	10.0%	i
COc1cc(OC)cc(C(=O)NC2CCN(CC(=O)Nc3cccc4ccccc34)CC2)c1	11.6µM*	0.2%[9.22 µM]	i	3.1%	i
O=C(Nc1ccccc1-c1ccccc1)c1ccccc1Br	-3.2%	2.3%	i	11.1%	?
COc1cc(-c2ccc(NC(=O)c3ccc(C)cc3)c(OC)c2)ccc1NC(=O)c1ccc(C)cc1	12.6%	2.59µM*	i	1.64µM*	i
Cc1cccc2cc(CN(CC3CCCO3)C(=O)NC3CCCCC3)c(=O)[nH]c12 (configuration not stated)	?	-13.1%	i	-0.3%	i
O=C(Cn1c(COc2ccccc2)nc2ccccc21)Nc1cc(Cl)ccc1Cl	?	8.7%	?	-0.1%	23.1µM*
CCOC(=O)c1ccc2c(c1)N(Cc1cccc([N+](=O)[O-])c1)C(=O)c1ccccc1S2	/	/	i	/	?
O=C(CCCSc1nc2ccccc2[nH]1)NCc1ccccc1Cl	-0.9%	/	i	0.4%	16.4µM*
Cc1ccccc1CC(=O)Nc1ccc(S(=O)(=O)N2CCOCC2)cc1	-10.9%	1.8%	i	20.9%	i
Cc1ccc(C)c(S(=O)(=O)N2CCN(C(=O)C3CCN(c4ncnc5sc(C)c(C)c45)CC3)CC2)c1	?	20.6µM*	23.1µM*	20.6µM*	?
CCOCCCNC1=C(Cl)C(=O)c2ccccc2C1=O	-24.3%	?	?	?	i
CC(C)(C)NS(=O)(=O)c1cccc(S(=O)(=O)c2cccc(S(=O)(=O)NC(C)(C)C)c2)c1	?	?	i	21.1%	14.6µM*
COc1ccc(-c2csc3nc(C)nc(N4CCN(c5ccc(C(C)=O)cc5)CC4)c23)cc1OC	13µM*	0.1%	i	14.5%	i
COc1cccc(C(NC(C)=O)c2ccc3cccnc3c2O)c1 (configuration not stated)	?	0.651µM*	3.66µM*	?	i
CCCNC(=O)C1CCN(c2ccc(S(=O)(=O)N3CCOCC3)cc2Cl)CC1	?	1.3%	i	2.2%	?
CCCn1nc(NC(=O)c2cccs2)c2cc3cc(C)ccc3nc21	?	20.6µM*	i	18.4µM*	?
CC(C)(C)c1nc(-c2ccccc2)nc2c1OCCC2	23.2%	-2.8%	i	25.9µM*	?
O=C(NCC(c1ccco1)N1CCCC1)c1cccc(S(=O)(=O)N2CCOCC2)c1 (configuration not stated)	3.9%	-20.5%	i	-6.0%	i
Cc1ccc(/C=C/C(=O)c2ccc(O)cc2)cc1	?	18.4µM*	?	?	?
COc1ccc(Br)cc1CN1C(=O)c2ccccc2C1C(=O)NC1CCCCCC1 (configuration not stated)	/	/	i	/	i
COc1ccc(NC(=O)CN2C(=O)CSc3ccc(S(=O)(=O)N(C)C)cc32)cc1OC	/	/	i	/	?
COCCNC(=S)N1CCc2cc(OC)c(OC)cc2C1COc1ccc(C(C)C)cc1 (configuration not stated)	9.2µM*	?	i	5.0%	i
COc1ccc(C(=O)c2c(C(F)(F)F)oc3c2C(=O)c2ccccc2C3=O)cc1	10.3µM*	5.17µM*	?	4.11µM*	?
Cc1cc(NCC2CCCO2)n2c(nc3ccccc32)c1C#N (configuration not stated)	/	3.5%	i	?	i
NC(=O)CNC(=O)C1CCN(S(=O)(=O)c2ccc(-n3cnnn3)cc2)CC1	18.1%	-5.3%	i	-0.4%	i
CCS(=O)(=O)N1Cc2ccccc2CC1C(=O)NCCc1c[nH]c2ccccc12 (configuration not stated)	-10.6%	-0.4%	i	-3.7%	i
C[C@H](CO)N1C[C@H](C)[C@@H](CN(C)Cc2ccc(Cl)c(Cl)c2)OCc2cnnn2CCCC1=O	/	/	?	/	i
